Assay: small molecules captured by biotinylated probe aFSTL3 – biochemical, small-molecule microarray, fluorescence 635/667, stem cell growth factor project, primary screen (AID 1064);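 further: measures binding of the biotinylated anti-FSTL3 antibody to printed compounds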
Details: higher = more signal
Work on COCC(=C=CC[C@@H](O)c1ccccc1OCCO)C[C@@H](O)c1ccccn1 yielded a composite z-score of -0.304.
COc1ccc([Si](C)(C)[C@H]2[C@H](CCO)O[C@@]3(C(=O)N(Cc4cccc(N5CCOC5=O)c4)c4ccccc43)[C@@H]2C)cc1 gave a composite z-score of -0.167.
Work on COC(=O)C(CC#Cc1ccc2c(c1)[C@]1(C(=O)N2)[C@H](C(=O)N2CCc3cc(OC)c(OC)cc3C2)[C@H]2C(=O)O[C@H](c3ccccc3)[C@H](c3ccccc3)N2[C@@H]1c1ccc(O)cc1)C(=O)OC yielded a composite z-score of 0.145.
Molecule COc1ccc([Si](C)(C)[C@H]2[C@H](CCn3cc(CCO)nn3)O[C@@]3(C(=O)N(Cc4cccc(N5C(=O)c6cccc7cccc5c67)c4)c4ccccc43)[C@@H]2C)cc1 has a composite z-score of -0.201.
Molecule C[C@H]1ON(c2ccccc2)[C@@H](c2ccccc2)[C@@H]1C(=O)N1C(=O)OC[C@@H]1c1ccccc1 has a composite z-score of -0.331.
Molecule COc1ccc(C#Cc2ccc3c(c2)[C@]2(C(=O)N3)[C@H](C(=O)O)[C@H]3C(=O)O[C@H](c4ccccc4)[C@H](c4ccccc4)N3[C@@H]2c2ccc(OCCO)cc2)cc1 has a composite z-score of -0.397.
For C=CCC(OC(C)=O)[C@@H]1[C@@H](N(Cc2ccc(-c3ccccc3)cc2)C(=O)Cc2ccc(OC)cc2)c2cc(OCCCO)ccc2N1C(=O)c1ccc(-c2ccccc2)cc1 (stereo not given in full), the composite z-score was -0.0141.
Work on Cc1ccc(S[C@]2(C(=O)NCC(C)C)CC(=O)N(C3CCCCC3)[C@@H]2c2ccc(CO)cc2I)cc1 yielded a composite z-score of -0.25.
COC(=O)C(CC#Cc1ccc2c(c1)[C@]1(C(=O)N2)[C@H](c2ccc(OCCO)cc2)N2[C@H](c3ccccc3)[C@H](c3ccccc3)OC(=O)[C@H]2[C@@H]1C(=O)O)C(=O)OC showed a composite z-score of 0.915.
Work on [N-]=[N+]=NCc1ccccc1C[C@@]1(C(=O)NCCN2CCOCC2)N=C(c2ccc(OCCCO)cc2)O[C@@H]1c1ccccc1CN=[N+]=[N-] yielded a composite z-score of -0.166.
C[C@]12C(=O)N(CCCO)[C@@H]3C(=O)N(c4ccc(Cl)cc4)CC=CC31O[C@@H]1/C=C\CCCOC(=O)C12 (stereo not given in full) gave a composite z-score of -0.157.
With CCCCC(O)C1C=CC2C(=O)N(Cc3ccccc3)C(=O)C2N1n1cnnc1 (stereo not given) the composite z-score was -0.246.
Cc1ccccc1C(O)C1C=CC2C(=O)N(C)C(=O)C2N1Nc1ccc([N+](=O)[O-])cc1[N+](=O)[O-] (stereo not given) gave a composite z-score of -0.0166.
Molecule COCCOC(=O)N1C(=O)[C@@]2(c3cc(C#Cc4ccc(OC)cc4)ccc31)[C@H](C(=O)N1CCc3cc(OC)c(OC)cc3C1)[C@H]1C(=O)O[C@H](c3ccccc3)[C@H](c3ccccc3)N1[C@@H]2c1ccc(OCCO)cc1 has a composite z-score of -0.172.
With O=c1c2ccc(Br)cc2nc(-c2ccccc2)n1Cc1cccc(O)c1 the composite z-score was 0.255.
Molecule Cc1ccc(S[C@]2(C(=O)NCCN3CCOCC3)CC(=O)N(C3Cc4ccccc4C3)[C@@H]2c2ccc(CO)cc2)cc1 has a composite z-score of -0.108.
With C=CC[C@@]1(C(=O)NCCN2CCOCC2)N=C(c2ccc(OCCCO)cc2)O[C@@H]1c1ccccc1 the composite z-score was 0.424.
With C[C@H]1NC(=O)C([C@@H](C)OCc2ccccc2)NC(=O)[C@@]23C(=O)N[C@@H](Cc4ccccc4)C2[C@H](C)[C@@]2(C)O[C@H]2C3/C=C/CC/C=C/CNC1=O (stereo not given in full) the composite z-score was -0.0367.
Work on C/C=C/[C@@H](CCn1cc([C@H](O)c2ccccc2)nn1)[Si](C)(C)c1ccc(OC)cc1 yielded a composite z-score of 0.683.
With CCCC=C(CCC)[C@@H](NC(=O)Cc1ccccc1)c1ccc(C(=O)OC)cc1 the composite z-score was 1.22.
In the case of C=C(COC)/C(=C/C[C@@H](OC(=O)c1ccncc1)c1cccc(OCCO)c1)c1cc(C(=O)OC)ccc1OC, the composite z-score is reported as -0.278.
COc1cc(NN2C(C(O)c3ccc(I)cc3)C=CC3C(=O)N(C)C(=O)C32)cc(OC)c1OC (stereo not given) showed a composite z-score of 0.495.
For COCCCNC(=O)[C@@]1(Cc2ccccc2CN=[N+]=[N-])N=C(c2ccc(OCCCO)cc2)O[C@H]1c1ccccc1N=[N+]=[N-], the composite z-score was 0.749.
For O=C(CS)NCCCCCNC(=O)[C@@H]1C[C@@H]2C(=O)N3CCC[C@H]3C(=O)N2[C@@H]1c1ccc(O)cc1, the composite z-score was 0.344.
Cc1cc(C)c(C(O)C2C=CC3C(=O)N(c4ccccc4)C(=O)C3N2Nc2ccc([N+](=O)[O-])cc2)c(C)c1 (stereo not given) showed a composite z-score of 0.0096.
For C=C[C@H](C)[C@H](OC(=O)Nc1ccc(SC)cc1)c1ccc(O)c2ccccc12, the composite z-score was -0.0571.
With COC(=O)C(CC#Cc1ccc2c(c1)[C@]1(C(=O)N2)[C@H](C(=O)N2CCc3cc(OC)c(OC)cc3C2)[C@H]2C(=O)O[C@H](c3ccccc3)[C@H](c3ccccc3)N2[C@@H]1c1ccc(OCCO)cc1)C(=O)OC the composite z-score was -0.295.
Molecule COC(=O)[C@@]1(Cc2ccc(OC)cc2)[C@H]2c3cc(C(=O)N4CCCC4)n(CCc4ccc(O)c(OC)c4)c3C[C@H]2CN1C(=O)c1ccccc1 has a composite z-score of 0.411.
Molecule O=C1N(CCS(=O)(=O)c2ccccc2)Cc2ccccc2C[C@@]12COC(c1ccc(OCCCO)cc1)=N2 has a composite z-score of 0.965.
Molecule CC(C)C[C@H]1NC(=O)[C@H](C)NC(=O)[C@@]23C(=O)N[C@@H](Cc4ccccc4)C2[C@H](C)[C@@]2(C)O[C@H]2C3/C=C/C/C=C\CNC1=O (stereo not given in full) has a composite z-score of -0.021.
Molecule COc1ccc([Si](C)(C)[C@H]2[C@H](CC(=O)N3CCC[C@H]3CO)O[C@@]3(C(=O)N(Cc4ccc(N5C(=O)c6cccc7cccc5c67)cc4)c4ccccc43)[C@@H]2C)cc1 has a composite z-score of -0.276.
COc1cccc(C)c1NC(=O)O[C@H]1[C@H](OC(=O)Nc2ccccc2)[C@H](OC(=O)Nc2ccccc2)[C@@H](OC)O[C@@H]1CO gave a composite z-score of -0.306.
Molecule C=CCC(OC(C)=O)[C@@H]1[C@@H](N(Cc2ccc(-c3ccccc3)cc2)C(=O)c2cccc3ccccc23)c2cc(OCCCO)ccc2N1C(=O)c1ccc2ccccc2n1 (stereo not given in full) has a composite z-score of -0.0204.
O=C1O[C@H](c2ccccc2)[C@H](c2ccccc2)N2[C@H]1[C@@H](C(=O)N1CCN(c3ncccn3)CC1)[C@]1(C(=O)Nc3ccc(C#CCCO)cc31)[C@H]2c1ccc(OCCO)cc1 showed a composite z-score of 0.0379.
COC(=O)[C@@]1(Cc2ccccc2N=[N+]=[N-])N=C(c2ccc(OCCCO)cc2)O[C@H]1c1ccccc1 showed a composite z-score of 0.135.

— PubChem BioAssay
